Assay outcomes from PubChem.
This is a sample that favours compounds with a hit; in the whole collection about 12% have one here.
JMJD2A Tudor: JMJD2A Tudor domain (human) inhibition; AlphaScreen JMJD2A-Tudor / H3K4me3 peptide binding; Potency, µM (top dose mostly 114 µM), without a hit: at the top dose activity change, negative = inhibition, hits mostly inhibitors; hit rate 4.4% among 390,000; note: % is set by controls: 0 for no effect and ±100 for the full control effect; nearly all actives have a fitted effect of over 50% in size
L3MBTL1 block: blocks human L3MBTL1 | Q9Y468 | AlphaScreen L3MBTL1–H3K9me1 peptide binding | Potency, µM (series often up to 57.1 µM), for inactives: top-dose activity, negative = inhibition, usual class: inhibitors | hit rate 0.66% among 230,000 | AID 485360; note: % is set by controls: 0 for no effect and ±100 for the full control effect; nearly all actives have a fitted effect of over 60% in size
Target sequence (Q9Y468 whole entry, looked up): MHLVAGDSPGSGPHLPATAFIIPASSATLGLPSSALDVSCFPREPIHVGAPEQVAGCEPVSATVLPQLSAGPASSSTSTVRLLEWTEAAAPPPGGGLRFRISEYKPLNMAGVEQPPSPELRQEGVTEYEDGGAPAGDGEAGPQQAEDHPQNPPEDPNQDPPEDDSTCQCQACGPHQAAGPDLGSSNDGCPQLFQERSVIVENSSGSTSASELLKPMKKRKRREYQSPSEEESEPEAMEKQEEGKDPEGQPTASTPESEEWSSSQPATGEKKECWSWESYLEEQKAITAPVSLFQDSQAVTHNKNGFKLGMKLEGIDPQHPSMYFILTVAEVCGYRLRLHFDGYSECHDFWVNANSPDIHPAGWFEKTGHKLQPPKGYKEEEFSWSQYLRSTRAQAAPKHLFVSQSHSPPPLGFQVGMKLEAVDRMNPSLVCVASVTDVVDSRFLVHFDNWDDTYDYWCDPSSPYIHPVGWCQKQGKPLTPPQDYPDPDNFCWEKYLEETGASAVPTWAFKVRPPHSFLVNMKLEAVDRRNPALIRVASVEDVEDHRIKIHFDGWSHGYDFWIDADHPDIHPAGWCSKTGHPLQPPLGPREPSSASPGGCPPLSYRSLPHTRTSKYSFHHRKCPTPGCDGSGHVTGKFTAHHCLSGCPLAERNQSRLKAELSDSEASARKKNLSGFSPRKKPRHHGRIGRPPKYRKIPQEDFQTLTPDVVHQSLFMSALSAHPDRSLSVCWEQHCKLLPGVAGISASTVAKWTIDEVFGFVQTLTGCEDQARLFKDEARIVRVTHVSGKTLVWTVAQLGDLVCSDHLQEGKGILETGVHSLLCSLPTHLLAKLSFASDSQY
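L3MBTL1 (50 nM) pre-complexed 30 min with biotinylated H3(1-15)K9me1 peptide (75 nM), then compounds added for 30 min at room temperature; AlphaScreen streptavidin donor/nickel chelate acceptor beads (10 ug/mL final) read after 30 min dark incubation.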
HP1b chromo inh: blocks HP1-beta chromodomain binding to methylated histone tails | AlphaScreen HP1-beta / biotin-H3K9me3 peptide binding | Potency, µM (series often up to 114 µM), without a hit: at the highest dose activity change, negative = inhibition, usual class: inhibitors | hit rate 0.56% among 390,000 | AID 540317; note: nearly all actives have a fitted effect of over 70% in size
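AlphaScreen: HP1-beta (50 nM) preformed 30 min with biotin-H3(1-18)K9me3 peptide (50 nM) in PBS pH 7.4, 0.01% Tween-20. Compound added for 30 min at RT, then streptavidin donor/nickel chelate acceptor beads (10 ug/mL) for 30 min.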
BAZ2B block: inhibitors of human BAZ2B bromodomain; Potency, µM (highest dose often 114 µM), without a hit: at the highest dose activity change, negative = inhibition, most hits filed as inhibitors; AlphaScreen BAZ2B-H3K14Ac peptide displacement; hit rate 4.4% among 360,000; note: % is set by controls: 0 for no effect and ±100 for the full control effect; nearly all actives have a fitted effect of over 60% in size
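In this displacement format the biotinylated H3(5-23) peptide acetylated at Lys14 serves as ligand at 50 nM, with BAZ2B at 50 nM in PBS pH 7.4 containing 0.01% Tween-20. Donor and acceptor beads are 10 ug/mL final.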
G9a inh: blocks human histone lysine methyltransferase G9a. Q96KQ7. G9a H3K9 monomethylation, AlphaScreen, 2 h. Potency, µM (titrated, usually from 102 µM), for the others: at the highest dose activity, negative = inhibition, usual class: inhibitors. hit rate 8.8% among 350,000; note: % is set by controls: 0 for no effect and ±100 for the full control effect; nearly all actives have a fitted effect of over 75% in size
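Step 1: enzyme (final 20 nM) with compound, 15 min RT. Step 2: substrate peptide 500 nM and SAM 20 uM, 2 h RT. Step 3: anti-H3K9me1 antibody and AlphaScreen beads, 10 min, then plate read.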
Sfp inh: inhibitors of Bacillus subtilis Sfp phosphopantetheinyl transferase. Q9F4F7. Biochemical Sfp PPTase activity, qHTS. Potency, µM, for inactives: largest response in the series, negative = inhibition, usual class: inhibitors. hit rate 3.5% among 310,000;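 note: the enzyme is Sfp with the accession as filed and its product quenches rhodamine fluorescence; 0% = enzyme reaction without inhibitor and -100% = no enzyme wells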
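Sfp 15 nM + cpd, 15 min RT; start w/ rhodamine-CoA 5 uM, BHQ-2-YbbR 12.5 uM (final); 50 mM Hepes pH 7.6, 10 mM MgCl2, 0.01% NP-40, 0.01% BSA; read 525/598 nm at 0 and 30 min.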
Numbers without * were called inactive; [ ] = another dose, or the depositor's remark. Calls come from the whole dose curve; as a rule, active = well fitted curve in the direction sought with a large enough effect; inconclusive = small, poorly fitted or top-dose-only effect, or another doubt; inactive = no such curve, though single readings can be large; an effect the other way counts as inactive or inconclusive. Potency is the fitted concentration of half-maximal effect.

For CC(C(=O)Nc1ccc(S(N)(=O)=O)cc1)N1CCc2ccccc21 (stereo not given) the results were JMJD2A Tudor -28.2%, L3MBTL1 block -6.9%, HP1b chromo inh -4.1%, BAZ2B block -36.1%, G9a inh 79.4µM* and Sfp inh 4.1%.
Screening O=C(Nc1ccc2nc3n(c(=O)c2c1)CCCCC3)c1ccccn1 returned JMJD2A Tudor -24.1%, L3MBTL1 block 7.8%, HP1b chromo inh 9.1%, BAZ2B block -26.7%, G9a inh 25.1µM* and Sfp inh -16.9%.
For O=c1[nH]c2ccccc2nc1NCc1ccccc1 the results were JMJD2A Tudor -12.4%, L3MBTL1 block 7.0%, HP1b chromo inh 39.0%, BAZ2B block -12.5%, G9a inh 40.8% and Sfp inh -0.2%.
Screening O=C(Cc1ccc(Cl)cc1)Nc1cc(S(=O)(=O)N2CCOCC2)ccc1N1CCCC1 returned JMJD2A Tudor -6.8%[11.4 µM], L3MBTL1 block 0.8%, HP1b chromo inh 35.6%, BAZ2B block -9.4%, G9a inh 44.7µM* and Sfp inh 9.1%.
Screening CCCOCC(O)CCc1n[nH]c(=S)n1-c1ccccc1 (stereo not given) returned JMJD2A Tudor 50.1µM*, L3MBTL1 block 13.7%, HP1b chromo inh 25.0%, BAZ2B block -4.1% and Sfp inh inconclusive.
O=C(NC1CCCCC1)c1cnn2c(C(F)(F)F)cc(-c3ccco3)nc12 was read as JMJD2A Tudor -21.2%, L3MBTL1 block 1.6%, HP1b chromo inh 19.9%, BAZ2B block 7.1%, G9a inh -5.1%[59 µM] and Sfp inh -24.4%.
`CCCCn1c(N)c(N(CCOC)C(=O)c2c(CC)noc2C)c(=O)[nH]c1=O` gave JMJD2A Tudor -6.1%, L3MBTL1 block -1.8%, HP1b chromo inh 28.9%, BAZ2B block 7.2% and G9a inh -2.5%[12.7 µM].
Screening N#CCC(=O)c1sccc1-n1cccc1 returned JMJD2A Tudor -18.9%[57.1 µM], L3MBTL1 block -16.6%, HP1b chromo inh -2.8%, BAZ2B block 79.4µM*, G9a inh 12.6µM* and Sfp inh 10.6%.
Screening O=C1C(NS(=O)(=O)c2cccs2)=C(N2CCN(c3cccc(C(F)(F)F)c3)CC2)C(=O)c2ccccc21 returned JMJD2A Tudor 39.8µM*, HP1b chromo inh inconclusive, BAZ2B block 10µM*, G9a inh inconclusive and Sfp inh -9.5%.
Screening CN1C(=S)SC(C)(NO)C1(C)C (stereo not given) returned JMJD2A Tudor 22.4µM*, L3MBTL1 block 4.5%[11.4 µM], HP1b chromo inh inconclusive, BAZ2B block inconclusive, G9a inh inconclusive and Sfp inh 56.2µM*.
For COc1ccc(NC(=O)CSc2nnc(-c3ccncc3)n2-c2ccccc2)cc1 the results were JMJD2A Tudor -16.3%, HP1b chromo inh 8.1%, BAZ2B block 0.7% and G9a inh inconclusive.
`CNC(=S)N1N=C(c2ccc(C)cc2)CC1c1ccc(OC)cc1` (stereo not given) gave JMJD2A Tudor -15.2%, L3MBTL1 block -7.7%, HP1b chromo inh 31.3%, BAZ2B block -34.7%, G9a inh 8.2%[0.501 µM] and Sfp inh 1.7%.
Screening CCN(CC(=O)Nc1ccccc1OC)C(=O)c1cc(S(=O)(=O)N2CCCCCC2)ccc1OC returned JMJD2A Tudor -6.2%, L3MBTL1 block -0.4%, HP1b chromo inh 20.1%, BAZ2B block 5.5% and G9a inh -19.5%.
For CCCCN(CC)CCCNC(=S)Nc1ccc2nc3n(c(=O)c2c1)CCCCC3 the results were JMJD2A Tudor -13.6%, L3MBTL1 block 4.0%, HP1b chromo inh 13.3%, BAZ2B block 2.7%, G9a inh 44.7µM* and Sfp inh 7.7%.
Screening CCCc1nnc(NC(=O)CN2C(=O)c3ccccc3C2=O)s1 returned JMJD2A Tudor inconclusive, HP1b chromo inh 5.3%, BAZ2B block 10.3%, G9a inh 8.6%[12.7 µM] and Sfp inh -10.9%.
For CC(C)CC1NC(=O)c2cc(Cl)ccc2-n2c1nc1cc(F)ccc1c2=O (stereo not given) the results were L3MBTL1 block -1.9%.
Screening O=C(CNc1ccc2ccccc2c1)N/N=C/c1ccccn1 returned JMJD2A Tudor -26.4%, L3MBTL1 block -12.2%, HP1b chromo inh 8.7%, BAZ2B block -16.1%, G9a inh 3.98µM* and Sfp inh -18.5%.
O=c1cc(-c2ccccc2)oc2cc(O)c(O)cc12 was read as G9a inh inconclusive and Sfp inh -3.4%.
For Cc1ccc(NC(=O)CCC(=O)N2CCC(C)CC2)c([N+](=O)[O-])c1 the results were JMJD2A Tudor -18.8%, HP1b chromo inh 13.3%, BAZ2B block -7.2% and Sfp inh 5.8%.
`Cc1csc2nc(O)c(C(=O)NC3CCCCC3C)c(=O)n12` (stereo not given) gave JMJD2A Tudor inconclusive, L3MBTL1 block -4.0%, HP1b chromo inh -13.6%, BAZ2B block -1.5% and G9a inh 7.8%.
COC(=O)c1sc(N2C(=O)C(=O)/C(=C(/O)c3ccccc3)C2c2ccco2)nc1C (stereo not given) was read as JMJD2A Tudor -17.8%, L3MBTL1 block -10.3%, HP1b chromo inh -2.8%, BAZ2B block -25.0%, G9a inh 35.5µM* and Sfp inh 9.4%.
For CCCC(=O)N(C1CC(C)C(C#N)(C#N)C1(C#N)C#N)N(C)C (stereo not given) the results were JMJD2A Tudor -32.8%, L3MBTL1 block -5.4%, HP1b chromo inh 4.1%, BAZ2B block 15.9%, G9a inh 7.08µM* and Sfp inh 1.78µM*.
For CN1C(=O)CC(NNC(=O)c2ccccc2)C1=O (stereo not given) the results were JMJD2A Tudor 0.3%, L3MBTL1 block -1.3%, HP1b chromo inh 26.3%, BAZ2B block -0.6% and Sfp inh -1.3%.
CC(=O)Nc1ccc(NC(=O)CSc2nnc(NC(=O)C3CC(=O)N(c4ccccc4)C3)s2)cc1 (stereo not given) was read as JMJD2A Tudor -12.5%, HP1b chromo inh 52.4%, BAZ2B block -16.9%, G9a inh 39.8µM* and Sfp inh 7.6%.
Screening Fc1ccccc1Cn1c2[n+](c3ccc(C(F)(F)F)cc31)CCCCC2 returned JMJD2A Tudor inconclusive, L3MBTL1 block 5.4%, HP1b chromo inh 32.9%, G9a inh inconclusive and Sfp inh inconclusive.
Cc1ccc(N2C(=O)C3C4C=CC(CNC(=S)N5CCN(c6ccccc6)CC5)(O4)C3C2=O)cc1 (stereo not given) was read as JMJD2A Tudor inconclusive, HP1b chromo inh inconclusive, G9a inh 2.24µM* and Sfp inh 12.6µM*.
Screening CCc1c(C)sc(NC(=O)Cc2ccccc2C)c1C(=O)N1CCOCC1 returned JMJD2A Tudor -8.8%, HP1b chromo inh inconclusive, BAZ2B block -14.7%, G9a inh 35.5µM* and Sfp inh -9.7%.
Cc1n[nH]c(=O)c2c(NC(=O)CSc3nnc(-c4ccco4)n3C)oc(C)c12 was read as JMJD2A Tudor -12.3%, L3MBTL1 block -0.6%, HP1b chromo inh 44.5%, BAZ2B block -0.7% and G9a inh inconclusive.
